{"source": "PubChem BioAssay AID615", "about": "(Sanford-Burnham Center for Chemical Genomics, 2007)", "note": "Among all 21,000 compounds or so, fewer than 10 were called active. Not all results are given here. A number with no mark means an inactive call.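 How the source made its calls: active means inhibition above 50% at the 20 µM single-dose screen; inactive means the rest.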"}
{"molecular_target": "Alkaline phosphatase, tissue-nonspecific isozyme (Homo sapiens) (UniProt P05186)", "sequence (P05186 whole entry, looked up)": "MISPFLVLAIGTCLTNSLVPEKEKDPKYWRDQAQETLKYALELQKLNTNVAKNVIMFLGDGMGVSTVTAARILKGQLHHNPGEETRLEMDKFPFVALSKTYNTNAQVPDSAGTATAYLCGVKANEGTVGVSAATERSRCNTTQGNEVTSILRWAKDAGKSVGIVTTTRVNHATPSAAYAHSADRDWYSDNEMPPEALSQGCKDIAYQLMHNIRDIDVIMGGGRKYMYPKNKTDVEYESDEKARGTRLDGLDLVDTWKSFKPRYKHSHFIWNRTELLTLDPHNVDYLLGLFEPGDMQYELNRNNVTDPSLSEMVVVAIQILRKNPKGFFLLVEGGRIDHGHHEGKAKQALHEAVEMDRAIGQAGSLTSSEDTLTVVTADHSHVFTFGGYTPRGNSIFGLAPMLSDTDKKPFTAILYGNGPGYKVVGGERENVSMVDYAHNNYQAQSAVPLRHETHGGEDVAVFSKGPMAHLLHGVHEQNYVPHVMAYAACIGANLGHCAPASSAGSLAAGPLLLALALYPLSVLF", "test": "human TNAP enzyme inhibitors, primary screen, biochemical, colorimetric, p-nitrophenol readout (AID 615);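 further: 0% = DMSO only wells and 100% = 1 mM levamisole wells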", "conditions": "purified TNAP, pNPP hydrolysis, absorbance 405 nm; at 20 µM; stronger effect = higher value", "units": {"inhibition": "%"}}
{"smiles": "Cc1ccc(C(=O)NC2CCN(C(=O)N3CCOCC3)CC2)cc1", "inhibition": 7}
{"smiles": "COc1ccc(N2CCN(C(c3cc4ccc(C)cc4[nH]c3=O)c3nnnn3C3CCCC3)CC2)cc1", "note": "(stereo not drawn)", "inhibition": 14.6}
{"smiles": "CCOC(=O)c1c(NC(=O)c2ccc(Br)o2)sc2c1CCCC2", "inhibition": 1}
{"smiles": "Cc1cc(=O)[nH]c(SCC(N)=O)c1C#N", "inhibition": -1.7}
{"smiles": "O=C(c1ccc2c(c1)C(=O)N(c1ccc(Cl)cc1)C2=O)N1CCN(c2ccccn2)CC1", "inhibition": 5.1}
{"smiles": "CCOc1ccc2nc(NC(=O)CSc3nc4c(c(=O)n(C)c(=O)n4C)n3CC)sc2c1", "inhibition": 4.9}
{"smiles": "CN(C)CCNC(=O)C(C(=O)c1ccccc1)n1ccccc1=O", "note": "(stereo not drawn)", "inhibition": 1.2}
{"smiles": "CCc1c(C)sc(NC(=O)OC)c1C(=O)N1CCOCC1", "inhibition": 4.1}
{"smiles": "O=C(O)CN1C(=O)CC(Cc2ccccc2)C1=O", "note": "(stereo not drawn)", "inhibition": 4.8}
{"smiles": "CCNC(=O)N1CCNC(=O)C1CC(=O)Nc1ccc(C(=O)OCC)cc1", "note": "(stereo not drawn)", "inhibition": 4.4}
{"smiles": "CCOC(=O)c1[nH]c2ccccc2c1N=C(C)N(CC)CC", "inhibition": -0.8}
{"smiles": "Cc1nn(Cc2ccccc2)c(Cl)c1C(=O)OC1CCOC1=O", "note": "(stereo not drawn)", "inhibition": 3.6}
{"smiles": "CCC1C(C#N)=C(SC)NC2=C1C(=O)CC(C)(C)C2", "note": "(stereo not drawn)", "inhibition": -2.9}
{"smiles": "COc1ccc(CC(=O)n2nc(-c3cccnc3)nc2N)cc1", "inhibition": 6.9}
{"smiles": "Cc1cccc(OCc2nnc(SCC(=O)N3CCN(C(=O)c4ccco4)CC3)n2C)c1C", "inhibition": 0.2}
{"smiles": "c1csc(CN2CCN(Cc3cccs3)C2c2cccs2)c1", "inhibition": 5.5}
{"smiles": "CCN1C(=O)/C(=C\\N2CCN(c3cccc(Cl)c3)CC2)SC1=S", "inhibition": 6.1}
{"smiles": "COC(=O)[C@H](CCSC)NC(=O)Nc1ccc(OC)cc1", "inhibition": 4.9}
{"smiles": "C#CCN1CC(C)/C(=N/O)CC1C", "note": "(stereo not drawn)", "inhibition": 2.4}
{"smiles": "CC(C)OC(=O)C(C#N)c1nc2ccccc2nc1N1CCN(Cc2ccc3c(c2)OCO3)CC1", "note": "(stereo not drawn)", "inhibition": 0}
{"smiles": "O=C(Nc1ncccn1)c1cccs1", "inhibition": 3.3}
{"smiles": "CCCCCN(C(=O)NC(=O)Nc1ccccc1C)S(C)(=O)=O", "inhibition": 0.7}
{"smiles": "Cc1ccc(C(=O)Nc2nnc(-c3ccncc3)s2)o1", "inhibition": -1.1}
{"smiles": "O=C(c1cccs1)N1CCCC(c2nc(-c3ccc(F)cc3)no2)C1", "note": "(stereo not drawn)", "inhibition": 2.9}
{"smiles": "CCCc1cc(=O)oc2c(C)c(O)c(CN3CCCCC3)cc12", "inhibition": 0.2}
{"smiles": "COc1ccc2c3c(c(=O)oc2c1OCC(=O)C(C)(C)C)CCCC3", "inhibition": 3.6}
{"smiles": "CCOC(=O)CSc1nnc(CNc2nc(-c3ccccc3)cs2)n1C", "inhibition": 5.4}
{"smiles": "CCc1cc2c(=O)c(-c3ccon3)c(N)oc2cc1OC", "inhibition": 5.4}
{"smiles": "Cc1ccnc(SCCn2c(Br)nc3c2c(=O)[nH]c(=O)n3C)n1", "inhibition": 3}
{"smiles": "O=C(Nc1cnn(Cc2ccc(Cl)cc2)c1)C1CCCC1", "inhibition": 9.7}
{"smiles": "COc1cc(OC)cc(C(=O)NCCSCc2ccco2)c1", "inhibition": 5.2}
{"smiles": "CC1(N2CCOCC2)CC2(O)C(=[N+]1[O-])CCc1nonc12", "note": "(stereo not drawn)", "inhibition": 9.3}
{"smiles": "CC1CN(C2CCN(C(=O)COc3ccccc3)CC2)CC(C)O1", "note": "(stereo not drawn)", "inhibition": -2.1}
{"smiles": "CC(C)c1nnc(NC(=O)C2CCCN2S(=O)(=O)c2ccc(Cl)cc2)s1", "note": "(stereo not drawn)", "inhibition": 3.8}
{"smiles": "O=C(CSc1nnc(Cc2ccccc2)n1-c1ccccc1)N1CCOCC1", "inhibition": 0.4}
{"smiles": "Cc1cccc(NC(=O)CSc2nnc(CCCCCNC(=O)OC(C)(C)C)o2)c1C", "inhibition": -8.7}
{"smiles": "COC(=O)c1ccc(NC(=O)CSc2nnc(-c3ccncc3)n2C)cc1", "inhibition": 1.1}
{"smiles": "O=C(O)C1CCCN1S(=O)(=O)c1ccc2c(c1)CCC2", "note": "(stereo not drawn)", "inhibition": 0.7}
